Assay [1] addresses Alpha-galactosidase A (Homo sapiens) (UniProt P06280). Put plainly: Counterscreen for Glucocerebrosidase Inhibitors: qHTS Assay for Human alpha-Galactosidase at pH 4.5 (AID 992). Also: 0% is about no effect. The method in brief: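 Fluorogenic 1536-well qHTS at pH 4.5 (citrate, Tween-20): 2 nM enzyme, 80 uM 4-MU-alpha-galactoside, 20 min room temperature, NaOH/glycine stop. Titration 0.7 nM to 77 uM, data normalized to no-enzyme and full-activity controls, Hill-fitted AC50.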

Assay [2] addresses alpha-glucosidase (Oryza sativa, rice) (UniProt Q653V4). As to the kind of experiment: Counterscreen for Glucocerebrosidase Inhibitors: qHTS Assay for Rice alpha-Glucosidase at pH 5.0 (AID 997).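 Also: 0% = full activity with enzyme and -100% = basal without enzyme.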 Summed up: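 Endpoint fluorogenic assay at pH 5.0: compounds (0.7 nM to 77 uM) titrated against 4 nM rice enzyme and 400 uM 4-MU-alpha-glucoside for 20 min at room temperature; NaOH/glycine stop, read ex 365/em 440 nm, Hill-fitted AC50.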

Assay [3] in a line: Validation of Assay for Modulators of Lamin A Splicing (AID 1459; active = well fitted curve in the direction sought with a large enough effect in the signal ratio; the % refers to the signal ratio;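 also: cells exposed to compound for two days before reading; 0% is about no effect; ratio rise marks activators and ratio drop marks inhibitors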). The method in brief:
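Readout: ratio of GFP (500-530 nm) to RFP (575-640 nm) total object intensity by 488 nm laser-scanning cytometry after 48 hrs. Cells were HeLa S3 clones carrying lamin A-EGFP minigene plus DsRed2 viability reporter; vehicle 0.5% DMSO final.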

Assay [4] can be described thus: qHTS Assay for Lipid Storage Modulators (AID 1519; calls by dose curve; as to activity change, negative = inhibition: % is scaled to controls: 0 for no effect and ±100 for the full control effect). The conditions noted are these: Drosophila S3 cells, BODIPY lipid droplet/cell ratio, laser cytometry, cells loaded with oleic acid; for activity change, negative = inhibition: at 57.5 µM (top of the series). The method in brief: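 Cells seeded at 5,000 per well were treated with compounds over a concentration series and loaded with oleic acid (400 uM, as added). Lipid droplet fluorescence (488 nm excitation, 500-530 nm channel) was read by laser-scanning cytometry and normalized to 20 uM Triacsin C.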
A general note: Quantitative high-throughput screening tests each substance at several concentrations.

Assay [5] concerns the target DNA repair nuclease/redox regulator APEX1 (Homo sapiens) (UniProt P27695). Put plainly: qHTS Validation Assay for Inhibitors of the Human Apurinic/apyrimidinic Endonuclease 1 (APE1) (AID 1705;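 also: TAMRA fluorescence gain over two minutes as APE1 cuts a quenched THF abasic duplex; % is scaled to controls: 0 for no effect and ±100 for the full control effect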). Summed up: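 Read-out: TAMRA fluorescence (525 nm ex, 598 nm em) from cleavage of a quenched THF abasic-site duplex, 50 nM final; activity taken as intensity change between third and first of three reads 60 s apart.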

Assay [6] is described as follows: Counterscreen for APE1 Inhibitors: Fluorescent Dye Displacement Validation Assay (AID 1707).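 Also: plate controls were ThO with dsDNA and no compound for no effect and ThO without dsDNA for full effect.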 The method in brief:
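Counterscreen flags promiscuous DNA binders: compounds displacing ThO from duplex DNA (abasic THF site, 50 nM) reduce 540 nm emission (480 nm excitation). ThO 250 nM final; Tris-HCl pH 7.5 with NaCl, MgCl2 and Tween-20.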
For orientation: Counterscreens check selectivity or assay interference.

Assay [7] deals with Endonuclease 4 (Escherichia coli (strain K12)) (UniProt P0A6C1). Put plainly: Counterscreen for APE1 Inhibitors: qHTS Validation Assay for Inhibitors of Endonuclease IV (AID 1708). Also: % is scaled to controls: 0 for no effect and ±100 for the full control effect. Summed up: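 Incision of a double-stranded 50 nM TAMRA/BHQ-2 abasic substrate was followed kinetically (525/598 nm, reads every 60 s) after 15 min enzyme–compound preincubation with 2 nM EndoIV in pH 7.5 Tris buffer with MgCl2, DTT and Tween-20; concentration-response format.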

A short description of assay [8]: qHTS for differential inhibitors of proliferation of Plasmodium falciparum line 7G8 (AID 1815).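 Also: parasite growth measured after three days of incubation; plate controls were vehicle wells for no effect and reference inhibitor wells for full effect.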
The nature of assay [9]: qHTS for differential inhibitors of proliferation of Plasmodium falciparum line GB4 (AID 1816).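 Also: parasite growth measured after 72 h incubation; 0% = vehicle DMSO and -100% = reference inhibitor.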 The conditions noted are these: Potency: Plasmodium falciparum GB4 proliferation inhibition.
The nature of assay [10]: qHTS for differential inhibitors of proliferation of Plasmodium falciparum line 3D7 (AID 1876).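 Also: parasite growth measured after three days of culture; 0% = vehicle wells and -100% = reference inhibitor wells.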
The mark [11] stands for this setting: measured here: cell count channel max response.
Setting [12] is: measured here: lipid channel max response.

Several values for one entry are separate records, joined by “and”; a condition that tells them apart may be missing. Identical values can stand only once. Records with an inconclusive call do not appear. Activity calls are given as the source filed them. Unless noted, calls follow the shape of the dose curve; as a rule, active = well fitted curve in the direction sought with a large enough effect; inconclusive = small, poorly fitted or top-dose-only effect, or another doubt; inactive = no such curve, though single readings can be large; an effect the other way counts as inactive or inconclusive.

Alpha-galactosidase A (Homo sapiens), sequence (P06280 whole entry, looked up): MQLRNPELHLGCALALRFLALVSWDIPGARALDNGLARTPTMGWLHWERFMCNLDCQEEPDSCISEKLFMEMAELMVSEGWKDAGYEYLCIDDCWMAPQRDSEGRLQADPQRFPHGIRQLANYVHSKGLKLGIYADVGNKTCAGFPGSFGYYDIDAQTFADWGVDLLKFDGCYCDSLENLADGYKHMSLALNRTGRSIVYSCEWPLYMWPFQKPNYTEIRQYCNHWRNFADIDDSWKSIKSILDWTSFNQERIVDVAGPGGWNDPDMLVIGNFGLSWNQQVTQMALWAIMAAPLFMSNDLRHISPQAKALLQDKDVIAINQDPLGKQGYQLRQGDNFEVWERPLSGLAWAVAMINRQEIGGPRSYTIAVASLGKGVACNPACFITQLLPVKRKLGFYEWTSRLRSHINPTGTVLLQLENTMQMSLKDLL
DNA repair nuclease/redox regulator APEX1 (Homo sapiens), sequence (P27695 whole entry, looked up): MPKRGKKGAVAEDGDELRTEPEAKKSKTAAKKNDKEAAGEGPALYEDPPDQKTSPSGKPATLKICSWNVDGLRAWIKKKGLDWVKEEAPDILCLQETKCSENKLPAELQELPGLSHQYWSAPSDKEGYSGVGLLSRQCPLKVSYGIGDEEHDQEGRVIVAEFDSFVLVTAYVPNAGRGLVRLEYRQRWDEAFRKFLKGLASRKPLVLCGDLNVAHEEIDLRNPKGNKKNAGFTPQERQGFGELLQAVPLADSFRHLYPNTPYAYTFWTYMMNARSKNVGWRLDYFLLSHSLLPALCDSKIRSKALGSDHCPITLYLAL

On to `CC(=O)NCCc1c[nH]c2ccc(O)cc12`, for which the compound was called inactive in assay [1], in assay [2] and in assay [3]. In addition, in assay [4], the activity change, negative = inhibition is 10.9% (inactive). For the same compound, the max response in assay [4] (setting [11]) was 15.4%; in [4] (setting [12]) it was 28.6%. Besides, the Potency entry in [5], in assay [6], in assay [7], in [8], in assay [9] and in assay [10] was “inactive” each time.
Turning to `CCCCCC(O)CCCC(=O)O` (stereo not given), the call in [3] was inactive. Also, in [4], the activity change, negative = inhibition was 0.833% (inactive). Moreover, the max response in [4] (setting [11]) was -25.3%; in [4] (setting [12]), -24.6%. The Potency entry in [5], in [6], in assay [7], in assay [8], in [9] and in [10] was “inactive” throughout.
Consider `CCCn1c(=O)c2c(ncn2C)n(CCC)c1=O`, for which the result in assay [1], in [2] and in assay [3] was inactive. The activity change, negative = inhibition in assay [4] is -2.98% (inactive). Also, the max response in [4] (setting [11]) is -22.4%; in assay [4] (setting [12]), -33.5%. The Potency result in assay [5], in assay [6], in assay [7], in assay [8], in assay [9] and in [10] was “inactive” each time.
Turning to `C[C@H](O)C(=O)C1=Nc2c(nc(N)[nH]c2=O)NC1`, the compound was called inactive in assay [1], in assay [2] and in [3]. In assay [4], the activity change, negative = inhibition is 3.44% (inactive). Moreover, the max response was 8.97% in assay [4] (setting [11]) and 8.64% in assay [4] (setting [12]). In addition, the Potency entry in assay [5], in [6], in assay [7], in assay [8], in assay [9] and in [10] was “inactive” each time.
Consider `N[C@@H](CCC(=O)N[C@H](CSN=O)C(=O)NCC(=O)O)C(=O)O`, for which, in assay [3], the compound was classed as inactive. For the same compound, the activity change, negative = inhibition in assay [4] is 0.446% (inactive). Also, the max response in [4] (setting [11]) is -20.1%; in assay [4] (setting [12]), -19.6%. Moreover, the Potency result in assay [5], in [6], in assay [7], in assay [8], in assay [9] and in [10] was “inactive” in each case.
Regarding `O=C(O)/C=C/c1ccc(O)c(O)c1`, the call in assay [1], in [2] and in assay [3] was inactive. The activity change, negative = inhibition in [4] was 3.74% (inactive) and 0.322% (inactive). Moreover, the max response in [4] (setting [11]) is 0.683% and 6.48%; in [4] (setting [12]), 7.03% and 6.69%. The Potency entry in assay [5], in assay [6], in assay [7], in assay [8], in assay [9] and in [10] was “inactive” in each case.
In the case of `O=C(O)C1=CCNCC1`, the compound was classed as inactive in [1], in assay [2] and in [3]. The activity change, negative = inhibition in assay [4] was 1.16% (inactive) and 3.31% (inactive). Further, the max response was -10.7% and 4.5% in assay [4] (setting [11]); -10.6% and 21.6% in [4] (setting [12]). Further, the Potency entry in [5], in [6], in assay [7], in assay [8], in assay [9] and in assay [10] was “inactive” each time.
For `NC1C=CC=C(C(=O)O)C1` (stereo not given), in assay [3], the compound was called inactive. The activity change, negative = inhibition in assay [4] was 2.8% (inactive). The values for the max response in [4] (setting [11]) and in assay [4] (setting [12]) were 4.79% and -17.7%, respectively. In addition, the Potency result in assay [5], in assay [6], in assay [7], in [8], in assay [9] and in [10] was “inactive” throughout.
For the compound `NC(C(=O)N[C@@H]1C(=O)N2C(C(=O)O)=C(Cl)CS[C@H]12)c1ccccc1` (stereo not given in full), the outcome in [3] was inactive. The activity change, negative = inhibition in assay [4] was -2.36% (inactive). Moreover, the results for the max response in [4] (setting [11]) and in assay [4] (setting [12]) were -29.4% and -32.3%, respectively. Moreover, the Potency entry in [5], in [6], in [7], in assay [8], in assay [9] and in [10] was “inactive” in each case.

Values taken from PubChem BioAssay (NCATS).
